{
  "source": "PubChem BioAssay (NCI)",
  "note": "This is part of a sample that, as a whole, favours compounds with a hit. Of some 83,000 tested, about 20% had one in any assay.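 Treatment: one concentration, 48 hours, 96-well format. Scoring: percent growth, with anything below 10 considered active.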 Unmarked numbers belong to inactive results. The source made the active and inactive calls.",
  "data": [
    {"test_system": "A549/ATCC NSCLC", "assay": "NCI-60 one-dose screen, 48 h (100 = growth as untreated, 0 = no growth, -100 = all killed)", "conditions": "10 µM unless noted", "units": {"growth": "%"}, "values": [
      {"smiles": "CC(C)[C@@H]1C=C2CC[C@H]3[C@](C)(CN)CCC[C@]3(C)[C@H]2CC1", "growth": 95.5},
      {"smiles": "CC1(C)CN(CCNc2nccc(-c3c(-c4cccc(O)c4)nc4sccn34)n2)S(=O)(=O)N1", "growth": 117},
      {"smiles": "CCNC(=O)c1ccc2c(c1)nc(-c1ccc(Cl)cc1)n2-c1cc(C(C)(C)C)[nH]n1", "growth": 48.6},
      {"smiles": "CCc1c(C)c2ccc(O)c(-c3cc(-c4ccccc4)c(C#N)c(=O)[nH]3)c2oc1=O", "growth": 90},
      {"smiles": "C=C(C)[C@@H]1CC[C@]2(C(=O)NS(=O)(=O)c3ccccc3)CC[C@]3(C)[C@H](CC[C@@H]4[C@@]5(C)CC[C@H](OC(=O)NS(=O)(=O)c6ccccc6)C(C)(C)[C@@H]5CC[C@]43C)[C@@H]12", "growth": 18.3}
    ]},
    {"test_system": "786-0 renal", "assay": "NCI-60 one-dose screen, 48 h (100 = growth as untreated, 0 = no growth, -100 = all killed)", "conditions": "10 µM unless noted", "values": [
      {"smiles": "FC(F)(F)c1cc(-c2nnc3n2N=C(Cl)CS3)cc(C(F)(F)F)c1", "growth": "93.5%"},
      {"smiles": "COc1ccc(/C=C/c2nc3ccccc3c(=O)n2-c2ccc(C#Cc3ccc(C(C)(C)C)cc3)cc2C)c(OC)c1", "growth": "101%"},
      {"smiles": "Cc1cc(O)c2cc3c(O)c(O)ccc3cc2c1", "growth": "91.5%"},
      {"smiles": "COc1ccc(-c2nc3ccccc3n3cccc23)cc1", "growth": "100%"},
      {"smiles": "CCOC(=O)c1cc(C(=O)OCC)c(C)nc1C", "growth": "106%"},
      {"smiles": "CN1C(=O)N(C)C2C1NN=c1s/c(=C\\c3ccc(Br)cc3)c(=O)n12", "note": "(centres undefined)", "growth": "30.2%"},
      {"smiles": "O=C1OCC2=C1C(c1ccccc1)c1cc3c(cc1N2CCO)OCO3", "note": "(centres undefined)", "growth": "32.1%"},
      {"smiles": "CCC1N=C(N)N=C(N)N1c1ccc(Cl)cc1", "note": "(centres undefined)", "growth": "58.6%"},
      {"smiles": "COc1cc(OC)cc(-c2ccc(-c3ccc(C(=N)N)s3)s2)c1", "growth": "-80.4% (active)"},
      {"smiles": "Cc1cccc(N=NC(=S)NNc2cccc(C)c2)c1", "growth": "111%"},
      {"smiles": "CCn1c(Cc2ccccc2Nc2c(Cl)cccc2Cl)nnc1SCC(=O)Nc1cccc(OC)c1", "growth": "89.8%"},
      {"smiles": "NC(=S)N1N=C(c2ccc(Cl)cc2)CC1c1cc2ccccc2[nH]c1=O", "note": "(centres undefined)", "growth": "98%"},
      {"smiles": "CC(C)c1nc2ccccc2n1CC(=O)N/N=C/c1cccc(O)c1", "growth": "95.6%"},
      {"smiles": "COc1ccc(Oc2nc(Nc3ccc(N4CCOCC4)cc3)ncc2NC(=O)Nc2cccc(OC)c2)cc1", "growth": "80.7%"},
      {"smiles": "Clc1cccc(CNc2c3ccccc3nc3ccccc23)c1", "growth": "25.2%"},
      {"smiles": "O=C1OCC2=C1C(c1ccccc1)c1cc3c(cc1N2CCO)CCC3", "note": "(centres undefined)", "growth": "8.65% (active)"},
      {"smiles": "C=C1C(=O)O[C@H]2[C@H]1CC/C(COC(=O)NCc1[nH]nc3ccccc13)=C\\CC[C@@]1(C)O[C@@H]21", "growth": "-25.4% (active)"},
      {"smiles": "CC(=O)Oc1c(Cl)c(Cl)c(Cl)c(Cl)c1Cl", "growth": "100%"},
      {"smiles": "CC(=O)Nc1c(Br)cc2c(c1Br)Cc1cc(Br)ccc1-2", "growth": "87%"},
      {"smiles": "Cc1ccc(C(CN(C)C)C(=O)c2ccccc2)cc1", "note": "(centres undefined)", "growth": "-20.7% (active)"},
      {"smiles": "CCOC(=O)C(CCCCC(NC(C)=O)(C(=O)OCC)C(=O)OCC)(NC(C)=O)C(=O)OCC", "growth": "99.4%"},
      {"smiles": "O=[N+]([O-])c1ccc(SSc2ccc([N+](=O)[O-])cc2Cl)c(Cl)c1", "growth": "102%"},
      {"smiles": "COc1cc(/C=C2\\CN(C(=O)OC(C)(C)C)C/C(=C\\c3ccc(O)c(OC)c3)C2=O)ccc1O", "growth": "93.3%"},
      {"smiles": "O=S1(=O)NCCN1CCNc1nccc(-c2c(-c3cccc(O)c3)nc3sccn23)n1", "growth": "126%"},
      {"smiles": "CNCCCn1c2c(c3ccc(Cl)cc3c1=O)C(=O)c1cc(OC)cnc1-2", "growth": "-85.1% (active)"},
      {"smiles": "O=C(/C=C/c1ccccc1)c1c[nH]c2ccccc2c1=O", "growth": "4.48% (active)"},
      {"smiles": "N=C(N)c1ccc(-c2ccc(-c3ccco3)o2)cc1F", "growth": "4.8% (active)"},
      {"smiles": "C[C@@H]1N=C(c2ccc3ccccc3c2)Nc2nc3ccccn3c2C1=O", "growth": "69.3%"},
      {"smiles": "COc1ccc2[nH]cc(C3(c4c[nH]c5ccc(OC)cc45)C(=O)Nc4ccc(F)cc43)c2c1", "growth": "82.6%"},
      {"smiles": "CC(=O)Nc1ccc(/C=N/N2CCCCCC2)cc1", "growth": "90.9%"},
      {"smiles": "COc1cc(-c2nn(C(=O)NCCN3CCN(C)CC3)cc2-c2ccncc2)ccc1Cl", "growth": "59.3%"},
      {"smiles": "COc1cc(C2CC(=O)Nc3c2cnn3C)cc(OC)c1OC", "note": "(centres undefined)", "growth": "103%"},
      {"smiles": "COc1cc2c(c(OC)c1O)C(=O)C(OC)C(c1ccc(O)c(O)c1)O2", "note": "(centres undefined)", "growth": "17%"},
      {"smiles": "CCOC(=O)C1C(=O)C=C(c2ccccc2)CC1c1sc(N(C)Cc2ccccc2)nc1Cl", "note": "(centres undefined)", "growth": "93.2%"}
    ]}
  ]
}
